Results as given in PubChem BioAssay (NCATS).
Inconclusive results are not listed. Values without a mark were called inactive. Activity calls are given as the source filed them. The call rests on the fitted dose curve; in most records, active means well fitted inhibition curve with a large enough effect; inconclusive means small, poorly fitted or top-dose-only effect; inactive means flat fitted curve, though single readings scatter.
Potency means the concentration at half of the fitted maximal effect.

The molecules below were run on CP192 (assay: qHTS profiling for inhibitors of Plasmodium falciparum proliferation (AID 504749; further: nearly all actives have a fitted effect of over 60% in size;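 on activity, negative = inhibition: 0% = DMSO vehicle and full inhibition = artemisinin control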)). Conditions: P. falciparum in erythrocytes, SYBR Green DNA, 72 h; series mostly up to 28.7 µM; activity, negative = inhibition: at the top concentration.
How it was run: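 P. falciparum-infected erythrocytes (0.3% parasitemia, 2.5% hematocrit) incubated with compound 72 h at 37 C, 5% CO2. Parasite DNA detected by SYBR Green after lysis, overnight at room temperature; normalised to 0.29 uM artemisinin and DMSO.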
In the case of `COc1cc(NCc2ccc3nc(N)nc(N)c3c2C)cc(OC)c1OC`, the Potency is reported as 3010 nM (active). With `NC(N)=NC(N)=NCCc1ccccc1` the Potency was “inactive”. In the case of `N[C@@H](Cc1ccc(O)c(O)c1)C(=O)O`, the “activity, negative = inhibition” value is reported as 11.6%. With `CNNCc1ccc(C(=O)NC(C)C)cc1` the “activity, negative = inhibition” value was 3.68%. In the case of `OC(Cn1cncn1)(Cn1cncn1)c1ccc(F)cc1F`, the “activity, negative = inhibition” value is reported as 4.52%. In the case of `CCOC(=O)c1ccc(C#Cc2ccc3c(c2)C(C)(C)CCS3)nc1`, the “activity, negative = inhibition” value is reported as -1.64%. With `O=c1cc(O)c(Cl)c[nH]1` the “activity, negative = inhibition” value was 5.84%. With `CCn1cc(C(=O)O)c(=O)c2cc(F)c(N3CCN(C)CC3)cc21` the “activity, negative = inhibition” value was -1.83%. With `CC(C)NCC(O)c1ccc(NS(C)(=O)=O)cc1` (stereo not given) the Potency was “inactive”. In the case of `Cc1cccc(N(C)C(=S)Oc2ccc3ccccc3c2)c1`, the “activity, negative = inhibition” value is reported as 2.66% [at 12.8 µM]. In the case of `CC(=O)Oc1ccccc1C(=O)Nc1ncc([N+](=O)[O-])s1`, the “activity, negative = inhibition” value is reported as -0.437%. With `CC[C@H](C)C(=O)O[C@H]1C[C@@H](C)C=C2C=C[C@H](C)[C@H](CC[C@@H]3C[C@@H](O)CC(=O)O3)[C@H]21` the “activity, negative = inhibition” value was 0.271%. With `CC(C)OC(=O)C(C(=O)OC(C)C)=C1SC=CS1` the “activity, negative = inhibition” value was 7.2%. With `O=S(=O)(O)CCS` the “activity, negative = inhibition” value was -8.92%. `Cc1nnc(NS(=O)(=O)c2ccc(N)cc2)s1` was tested, and the “activity, negative = inhibition” value was -16.9%. In the case of `CNC1CCCN(c2c(F)cc3c(=O)c(C(=O)O)cn(C4CC4)c3c2OC)C1` (stereo not given), the “activity, negative = inhibition” value is reported as 2.04%. In the case of `S=P(N1CC1)(N1CC1)N1CC1`, the “activity, negative = inhibition” value is reported as -1.63%. For `N=C(N)c1ccc(OCCCCCOc2ccc(C(=N)N)cc2)cc1`, the Potency was 1070 nM (active). In the case of `CCCc1nc(C)c2c(=O)[nH]c(-c3cc(S(=O)(=O)N4CCN(CC)CC4)ccc3OCC)nn12`, the “activity, negative = inhibition” value is reported as -17.7%. In the case of `CC1=CC(=O)c2ccccc2C1=O`, the “activity, negative = inhibition” value is reported as -20.1%.
